# Experimental data from PubChem BioAssay AID504462 (Sanford-Burnham Center for Chemical Genomics, 2011).
# Hit rate of the full screen: of about 340,000 compounds, about 1,700 (0.5%) were called active. The sample as a whole holds a higher share of actives than the screen did. Values without a mark were called inactive. Cut-off read from the data, not from the text of the source: active = inhibition above about 40%; inactive = the rest.
# Biological target: Cysteine protease ATG4B (Homo sapiens) (UniProt Q9Y4P1)
# Test: ATG4B protease inhibitors, primary screen, biochemical, fluorescence, uHTS (AID 504462)
# Details: ATG4B cleavage of LC3-PLA2, NBD-HPC fluorescence, 1 h; at 8.33 µM; active compounds read high
# Cysteine protease ATG4B (Homo sapiens), sequence (Q9Y4P1 whole entry, looked up): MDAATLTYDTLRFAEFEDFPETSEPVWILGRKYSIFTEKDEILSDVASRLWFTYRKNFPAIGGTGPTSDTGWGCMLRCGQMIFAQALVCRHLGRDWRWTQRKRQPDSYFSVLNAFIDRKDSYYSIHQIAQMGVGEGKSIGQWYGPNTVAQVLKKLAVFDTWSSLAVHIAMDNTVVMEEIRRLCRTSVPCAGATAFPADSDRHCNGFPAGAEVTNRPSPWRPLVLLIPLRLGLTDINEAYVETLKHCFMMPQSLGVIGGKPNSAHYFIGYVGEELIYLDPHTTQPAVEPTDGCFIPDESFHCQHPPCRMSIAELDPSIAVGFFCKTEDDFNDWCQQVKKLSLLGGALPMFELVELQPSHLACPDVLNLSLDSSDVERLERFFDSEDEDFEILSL
row,Structure (SMILES),inhibition
1,CCCCn1c(N)c(N(CCC(C)C)C(=O)CC2OC(=O)c3ccccc32)c(=O)[nH]c1=O (stereo unspecified),-0.15%
2,CN1C(=O)[C@H]2[C@@H](C3CC3)N3C(=O)CN(Cc4ccccc4)C(=O)[C@@]3(C)[C@H]2C1=O,0.76%
3,COc1ccc(/C=N/NC(=O)C2CC2)c(OC)c1OC,-2.43%
4,S=C(NCCc1ccccc1)NCc1ccccc1Cl,48.6% (active)
5,O=C(c1cccs1)N1CCN(Cc2ccc3c(c2)OCO3)CC1,-7.13%
6,O=C(CN(C(=O)c1csnn1)c1ccc(Br)cc1)NC1CCCC1,-4.03%
7,COC(=O)c1c(NC(=O)CSc2nncs2)sc2c1CCCCC2,-14.5%
8,CC(C)(C)C1CCc2c(sc3nc(SCC(N)=O)nc(N)c23)C1 (stereo unspecified),42.8% (active)
9,CC(C)(C)c1ccc(OC2=CS(=O)(=O)c3ccccc32)cc1,46.1% (active)
10,CC1CC(C)CN(C/C=C/c2ccccc2[N+](=O)[O-])C1 (stereo unspecified),11.3%
11,CC(C)(C)c1ccc(C(=O)NCc2ccco2)cc1,-10.7%
12,Cc1cc(NC(=O)CSc2nc(C(C)C)nc3sc4c(c23)CCC(C)C4)no1 (stereo unspecified),-8.31%
13,CN1C(C)(C)CC(NC(=O)CCC(=O)NC2CC(C)(C)N(C)C(C)(C)C2)CC1(C)C,-1.23%
14,O=C(COCc1cc(-c2ccc3c(c2)OCO3)on1)N1CCN(c2cccc(Cl)c2)CC1,5.35%
15,NS(=O)(=O)c1cc(Cl)c(Cl)c(S(N)(=O)=O)c1,7.96%
16,CC(=O)NC(NC(=S)Nc1c(C)n(C)n(-c2ccccc2)c1=O)C(Cl)(Cl)Cl (stereo unspecified),-9.32%
17,Cc1ccc2[nH]c(=O)c(CC=C(Cl)Cl)c(C)c2c1,-4.78%
18,Nc1nc(SCC(=O)NCCN2CCOCC2)nc2sc3c(c12)CCC3,-9.91%
19,O=C(Nc1ccc(F)c(Cl)c1)C1CCN(S(=O)(=O)c2cccnc2)CC1,-11.3%
20,O=C(c1ccncc1)N1CCN(S(=O)(=O)c2cccc([N+](=O)[O-])c2)CC1,-1.28%
21,Cc1cccc(C2c3[nH]c4ccccc4c3CCN2C(=O)c2cc(-c3cccn3C)n[nH]2)n1 (stereo unspecified),62.3% (active)
22,Cc1cc(SCc2c(F)cccc2Cl)nc(=O)[nH]1,-6.36%
23,CCN=C1S/C(=C\c2cc(Br)ccc2OCC(=O)OCC)C(=O)N1CC,-7.54%
24,Cc1ccc(CSc2nc(-c3ccccc3)c(C#N)c(=O)[nH]2)cc1,49.2% (active)

row,Structure (SMILES),inhibition
1,Fc1ccccc1N=C1Nc2cccc3cccc1c23,-6.86%
2,O=c1cc(CO)oc(C(Nc2cccc([N+](=O)[O-])c2)c2ccccn2)c1O (stereo unspecified),-12.1%
3,CCC(C)(C)n1nnnc1C(c1cccs1)N1CCN(c2nc3ccccc3s2)CC1 (stereo unspecified),1.17%
4,CC1(C)C/C(=N/Nc2ccc([N+](=O)[O-])cc2[N+](=O)[O-])C(C)(C)O1,0.43%
5,CCOc1ccccc1Nc1ccc(C(=O)O)cc1[N+](=O)[O-],-16.2%
6,CC(=O)c1c(N2CCOCC2)nc(=S)n(Cc2ccccc2)c1C,-2.2%
7,Cc1cccc(C)c1N1C(=O)CN(Cc2ccccc2)C1=S,82.4% (active)
8,c1ccc(C2=Nc3cccc4cccc(c34)N2)cc1,56.3% (active)
9,CC1(C)CC(=O)C=C(NCCCN2CCCC2=O)C1,2.66%
10,CCc1ccc(N(CC(=O)Nc2sc3c(c2C(=O)OC)CCCC3)S(C)(=O)=O)cc1,-5.39%
11,Cc1ccc(S(=O)(=O)N(CC(=O)Nc2cccc([N+](=O)[O-])c2)Cc2ccc(Cl)cc2)cc1,75.6% (active)
12,CN(C)Cc1ccc(F)cc1Sc1cc(Cl)ccc1Cl,43.6% (active)
13,COC(=O)[C@H](Cc1ccccc1)NC(=O)[C@@H]1C[C@H]1[C@@H](NC(=O)OCc1ccccc1)c1ccccc1,3.57%
14,COc1ccc(S(=O)(=O)/N=C2\C=C(NS(=O)(=O)c3ccccc3)C(=O)c3ccccc32)cc1,-24.5%
15,CN(CC(=O)Nc1cccc(F)c1)C(=O)C1CC(=O)N(CCc2ccccc2)C1 (stereo unspecified),-5.48%
16,COc1ccc(NCCc2ccccn2)cc1,-5.58%
17,COC(=O)CN(c1nc(C)c(Cl)c(OC)n1)S(=O)(=O)c1ccc(C)cc1,11.3%
18,Cc1ccc(N(CC(=O)Nc2cc(C)cc(C)c2)S(=O)(=O)c2cccc3nonc23)cc1,12.5%
19,Cc1ccc(CNC(=O)CCN2C(=O)[C@@H]3Cc4ccccc4CN3C2=O)cc1,2.31%
20,O=C(COC(=O)c1cc(=O)[nH]c2ccccc12)Nc1nc(-c2cccc(Br)c2)cs1,-32.4%
21,COc1ccc(-n2nc3c(c2NC(=O)c2ccc(N4C(=O)CCC4=O)cc2)CSC3)cc1,1.88%
22,O=C(COC(=O)/C(=C/c1cccs1)c1cccs1)NCc1ccccc1Cl,56% (active)
23,Cn1cc(Cl)c(C(=O)NNC(=S)Nc2cccc(Cl)c2)n1,-0.09%
24,Cc1ncc(CC(=O)n2cc(C(=O)c3cc(Cl)ccc3O)cn2)s1,80% (active)

row,Structure (SMILES),inhibition
1,CC1=C/C(=N\OS(=O)(=O)c2ccccc2)C=CC1=O,-2.58%
2,CCOC(=O)N1CCC(NC(=O)Cn2cc3c(n2)CCCCC3)CC1,-3.87%
3,Cc1ccc(C2=Nc3c(ccc4ccccc34)C(c3ccncc3)=NN2)cc1,60.3% (active)
4,CCOC(=O)c1ccc(NNC(C)=O)c([N+](=O)[O-])c1,-7.65%
5,NS(=O)(=O)c1ccc(NC(=S)Nc2ccc(Br)c(Cl)c2)cc1,1.95%
6,CCOC(=O)c1c(C)oc2ccc(OCC(=O)N(CC)CC)cc12,-8.98%
7,CC1CCN(C(=O)c2ccc(CSc3ccc(Cl)cc3)cc2)CC1,44% (active)
8,O=C(CN1C(=O)C2C3C=CC(C3)C2C1=O)NCC1COc2ccccc2O1 (stereo unspecified),0.03%
9,CCn1c(SCC(=O)N/N=C/C=C/c2ccccc2[N+](=O)[O-])nnc1-c1ccccc1,1.16%
10,COC(=O)N/N=C/c1cn(CCCOc2ccc(C)cc2)c2ccccc12,40.3% (active)
11,Nc1c(N(CCCO)C(=O)C2CCCC2)c(=O)[nH]c(=O)n1Cc1ccccc1,2.96%
12,COc1ccccc1C1=Nc2cccc3cccc(c23)N1,12.2%
13,CCc1c(O)cc2n(c1=O)-c1ccccc1C2(C)C,-8.25%
14,Cc1cc(C)nc(SCc2ccccc2C#N)n1,4.39%
15,COc1cccc(NC(=O)NCc2ccc(F)cc2)c1,46.2% (active)
16,C=CCN1C=C2C(=O)C(C)(OC(=O)CCc3ccccc3)C(=O)C=C2C=C1c1ccc(C#N)cc1 (stereo unspecified),-3.06%
17,CCc1ccc2c(c1)C1(NN=C(c3ccccc3)S1)C(=O)N2 (stereo unspecified),12.8%
18,Cn1c2c(c(=O)n(C)c1=O)C(c1ccc(O)cc1)Nc1ccccc1O2 (stereo unspecified),-5.48%
19,CCc1ccc(-n2c(SCc3cc(=O)n4cc(Br)ccc4n3)nc3[nH]ncc3c2=O)cc1,-11.3%
20,Cc1ccc(C)c2c1cc(C)c1nnc(SCC(=O)Nc3cccc(C(=O)O)c3)n12,-4.22%
21,Cc1cnc(C(=O)N2CCCC(N3CCN(c4ccccc4F)CC3)C2)cn1 (stereo unspecified),8.65%
22,O=C(COc1ccc(Br)cc1F)NCC1(N2CCCCC2)CCCCC1,1.03%
23,Cc1cc(C)n(-c2nnc(C)n2NC(=O)c2cccc(Cl)c2)n1,-11.2%
24,O=C(c1ccc(CSc2ccccc2)cc1)N1CCCCCC1,15.3%

row,Structure (SMILES),inhibition
1,Cc1nc(SCC(=O)N2CC(=O)Nc3ccccc32)c2c(C)c(C)sc2n1,26.7%
2,COc1ccc(/C=C2\SC(=O)N(CCC(=O)NCCCn3ccnc3)C2=O)cc1,3.21%
3,O=C(COc1ccc(S(=O)(=O)NCc2ccccc2)cc1)N1CCOCC1,0.8%
4,COc1ccc(C(CNCC(=O)Nc2ccccc2F)N(C)C)cc1 (stereo unspecified),9.81%
5,NC(=O)Cc1ccc2c(c1)[nH]c1ccccc12,47.3% (active)
6,Cc1nc2ccccc2c(C(=O)O)c1-c1ccccn1,-2.51%
7,COc1cccc(N2C(=O)CN(Cc3ccccc3)C2=S)c1,25.8%
8,CC(C)CCNC(=O)C1CCCN(S(=O)(=O)c2ccc(F)cc2)C1 (stereo unspecified),0.97%
9,COc1ccc(OCCNC(=O)c2cc(C3CC3)nc3c2cnn3C(C)C)cc1,-0.45%
10,CCN(CC)C(=O)c1sc2nc(-c3ccccc3)ccc2c1N,-13.8%
11,O=C(CCN1CCN(c2ccccc2)CC1)NNC(=S)Nc1ccccc1,-1.44%
12,CCN(CC)S(=O)(=O)c1ccc2c3c(cccc13)C(=O)S2,-12.5%
13,Cc1ccc(CCC(=O)Nc2ncc(Cc3cc(Cl)ccc3Cl)s2)o1,0.02%
14,CCN1CCN(C(C(=O)NC2CCCC2)c2cc3c(cc2[N+](=O)[O-])OCO3)CC1 (stereo unspecified),-0.97%
15,N#CCC(=O)N/N=C/c1cn(Cc2ccc3ccccc3c2)c2ccccc12,-9.5%
16,CCN1CCN(C(=O)c2ccc(CN(c3ccc(C)c(C)c3)S(C)(=O)=O)cc2)CC1,-3.29%
17,Fc1ccc2[nH]c3c(N4CCN(Cc5ccc6c(c5)OCO6)CC4)ncnc3c2c1,48.4% (active)
18,Cc1nc2ccccc2c(-c2ccccc2)c1C(=O)c1ccccc1,80% (active)
19,Cn1c(=O)cc(SCC(=O)N2CCCC2)c2cc(Cl)ccc21,-13.1%
20,Cc1cccc(C)c1-n1c(C)cc(/C=C2\C(=O)NN(c3ccccc3)C2=O)c1C,50.9% (active)
21,CCOC(=O)c1ccc(-n2c(CCC(=O)O)ccc2-c2ccccc2)cc1,9.28%
22,CC(Oc1ccc(F)cc1)C(=O)Nc1cc(S(=O)(=O)N2CCOCC2)ccc1N1CCN(C)CC1 (stereo unspecified),-5.35%
23,Cc1cc([N+](=O)[O-])nn1CCCC(=O)Nc1cccnc1Cl,-6.6%
24,O=C(COC(=O)c1ccc2c(c1)OCCO2)NCc1ccccc1Cl,22.8%
